Molecules are shown by their SMILES. Screen size: about 16,000 compounds; about 5,800 (36%) were called active. Roughly 23% stayed inconclusive and do not appear here. Some of the results follow. A number with no mark means an inactive call. The call rests on the fitted dose curve; in most records, active means well fitted curve in the direction sought with a large enough effect; inconclusive means small, poorly fitted or top-dose-only effect, or effect the other way; inactive means no such curve, though single readings can be large or run the other way.

Consider 48 compounds from PubChem BioAssay AID1851 (National Center for Advancing Translational Sciences (NCATS), 2009).
On the % scale 0 is the no-effect control and ±100 the full control effect.

The assay deals with Cytochrome P450 2C19 (Homo sapiens) (UniProt P33261). In words: Cytochrome panel assay with activity outcomes. The following applies: recombinant CYP, pro-luciferin dealkylation, luminescence, p450-cyp2c19; series mostly up to 57.1 µM; activity, negative = inhibition: at the top concentration.
Cytochrome P450 2C19 (Homo sapiens), sequence (P33261 whole entry, looked up): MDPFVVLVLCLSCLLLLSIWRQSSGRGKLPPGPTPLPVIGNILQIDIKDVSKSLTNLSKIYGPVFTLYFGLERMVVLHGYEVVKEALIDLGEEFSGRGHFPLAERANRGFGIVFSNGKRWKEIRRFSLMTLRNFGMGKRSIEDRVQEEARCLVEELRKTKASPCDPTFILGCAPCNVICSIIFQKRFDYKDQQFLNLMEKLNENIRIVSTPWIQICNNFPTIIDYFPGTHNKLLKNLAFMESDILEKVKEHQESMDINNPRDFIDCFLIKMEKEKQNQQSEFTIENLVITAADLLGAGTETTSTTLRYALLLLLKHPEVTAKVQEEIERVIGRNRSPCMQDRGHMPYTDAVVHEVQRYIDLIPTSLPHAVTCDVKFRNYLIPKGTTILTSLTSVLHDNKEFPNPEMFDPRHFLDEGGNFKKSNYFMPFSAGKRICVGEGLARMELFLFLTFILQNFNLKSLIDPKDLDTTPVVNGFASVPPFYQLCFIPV
Turning to `CN(C)c1ccc(/C=N\NC(=O)c2cnc3ccccc3c2)cc1`, the activity, negative = inhibition was 21.3% [at 11.4 µM].

Consider `CCCCNc1c(C(=O)OCC)c(C)nc2c1cnn2CC`, for which the activity, negative = inhibition is -9.56% [at 25.6 µM].

The AC50 is the midpoint of the concentration-response curve, whichever way the signal moves. Regarding `COC(=O)[C@@]1(Cc2ccccc2)[C@H]2c3cc(C(=O)N4CCCC4)n(CC4CC4)c3C[C@H]2CN1C(=O)c1ccccc1`, the AC50 was 3.16 µM (active).

On to `Fc1ccc(Nc2ccnc(-c3ccccc3C(F)(F)F)n2)cc1`, for which the AC50 was 10 µM (active).

With `O=C(Nc1ccc2c(c1)nc1n2CCN(C2CCCCC2)C1)NC1CCCCC1`, the AC50 is 14.1 µM (active).

Take `COC(=O)C/C=C\[C@@H](C)[C@@H](/C=N\OC[C@@H]1O[C@H](c2ccccc2)C=C[C@@H]1Oc1ccc(OC)cc1)NS(=O)(=O)c1ccc(C)cc1`: the AC50 is 0.398 µM (active).

With `C[C@@H](C(=O)Nc1ccc2ccccc2c1)[C@H]1C[C@]1(C)[C@H](NC(=O)c1cnccn1)c1ccccc1`, the AC50 was 15.8 µM (active).

Consider `c1cncc(-c2ccc3ncnc(NC4CCNCC4)c3c2)c1`, for which the “activity, negative = inhibition” value is -7.83%.

Regarding `COCCCNC(=O)/C=C/c1ccc(Cl)cc1`, the “activity, negative = inhibition” value is -22.8%.

`COc1ccc(N2C(=O)CSC2c2cccc(F)c2)c(OC)c1` (stereo not drawn): the AC50 was 11.2 µM (active).

As for `CCCC1(C(=O)OC)C=C2C(=C(C)C(=O)C2C)CN1` (stereo not drawn), the “activity, negative = inhibition” value is -44.1%.

For the compound `CCc1ccc(N(C(=O)c2snc(C(N)=O)c2N)C(C(=O)NCCC(C)C)c2c[nH]c3ccccc23)cc1` (stereo not drawn), the AC50 is 2.24 µM (active).

With `CN(Cc1ccco1)c1cc(-c2ccc3c(c2)OCO3)ncn1`, the AC50 is 10 µM (active).

On to `Cc1nn2c(C)nc3sc4c(c3c2nc1=O)CC(C)(C)OC4`, for which the “activity, negative = inhibition” value was -20.1%.

With `CC(=O)N1CCC[C@@]2(CCN(Cc3nccs3)C2)C1`, the “activity, negative = inhibition” value is -16.1%.

For `COCCN1C(=O)c2ccccc2C(C(=O)Nc2ccc3c(c2)OCCO3)C1c1ccc(F)cc1` (stereo not drawn), the AC50 is 28.2 µM (active).

Take `N[C@@H](Cc1c[nH]c2ccccc12)C(=O)O`: the “activity, negative = inhibition” value is -11.9%.

`COc1cc(/C=N/NC(=O)c2cccnc2)ccc1OC(=O)c1ccc2c(c1)OCO2`: the “activity, negative = inhibition” value is -16.9%.

On to `COc1ccc(C(NC(=O)c2ccc(-c3ccccc3)cc2)c2ccccc2)cc1` (stereo not drawn), for which the “activity, negative = inhibition” value is -5%.

For the compound `Cc1ccc(C(=O)C(OC(=O)CNS(=O)(=O)c2ccccc2)c2ccccc2)cc1` (stereo not drawn), the AC50 is 10 µM (active).

Turning to `CCOC(=O)C(C)Sc1ncc(OC)c(Sc2ccc(Cl)cc2)n1` (stereo not drawn), the AC50 was 3.55 µM (active).

As to `CC(C)c1ccc(/C(C(=O)O)=C(\O)C(=O)O)cc1`, the “activity, negative = inhibition” value is -8.84% [at 11.4 µM].

As for `CCc1c(C)nc2ncnn2c1NCCc1ccc(OC)cc1`, the AC50 is 3.55 µM (active).

Take `Cc1[nH]c2ccccc2c1CCNC(=O)c1ccc2c(c1[N+](=O)[O-])C(=O)c1ccccc1C2=O`: the AC50 was 1.26 µM (active).

For `FC(F)(F)c1cnc(/C=C/Nc2ccccc2Cl)c(Cl)c1`, the “activity, negative = inhibition” value was -25.2%.

Take `O[C@@H](c1ccccc1)C1CCN(CCc2ccccc2)CC1`: the “activity, negative = inhibition” value is -43.7%.

For `C[C@@H](CN1CCC(Cc2ccccc2)CC1)[C@H](O)c1ccc(O)cc1`, the “activity, negative = inhibition” value was 15.6%.

In the case of `Cc1cn2c(-c3ccncc3)nnc2s1`, the “activity, negative = inhibition” value was -27.6%.

Regarding `COc1cccc(C2=NOC(C(=O)NCc3ccccc3)C2)c1` (stereo not drawn), the half-maximal activity concentration (AC50) was 3.98 µM (active).

As for `O=C(O)[C@H]([C@H]1NCCS1)N1Cc2ccccc2C1`, the activity, negative = inhibition was -31.8% [at 11.4 µM].

Consider `COc1ccc(-n2c(=O)c(-c3cccs3)nc3cnc(N4CCNCC4)nc32)cc1`, for which the “activity, negative = inhibition” value is -27.6%.

`Cc1ccc(S(=O)(=O)c2c(C)nn(C(C)(C)C)c2OC(=O)c2cccs2)cc1`: the AC50 is 1 µM (active).

As to `C=CCn1c(SCc2ccccc2)nc2scc(-c3ccc(C)o3)c2c1=O`, the “activity, negative = inhibition” value was -28.8%.

As to `C/C(CCC(=O)OC[C@@H]1O[C@H](C#Cc2ccccc2)C=C[C@@H]1Oc1ccc(C)cc1)=N/OC[C@@H](C)[C@H](OCc1ccccc1)C(C)C`, the activity, negative = inhibition was -30.1% [at 11.4 µM].

As to `Cc1cc(Cc2cc(Cc3cc(C)cc(C(C)(C)C)c3O)c(C)cc2C)c(O)c(C(C)(C)C)c1`, the AC50 was 1 µM (active).

For `CCc1ccc(N(C(=O)c2csnn2)C(C(=O)NCc2ccccc2)c2ccco2)cc1` (stereo not drawn), the AC50 is 3.16 µM (active).

With `Cc1ccnc(NC(=O)c2cccc(NC(=O)COc3ccccc3)c2)c1`, the AC50 was 15.8 µM (active).

In the case of `CCCC(=O)Nc1ccc(C(=O)NNC(=S)NC(=O)c2cccs2)cc1`, the “activity, negative = inhibition” value is -22.5%.

With `Cn1c(=O)cc(SCC(=O)NCCN2CCN(c3ccccc3F)CC2)c2cc(Cl)ccc21`, the AC50 was 11.2 µM (active).

Turning to `COc1ccc(NC(=O)CN2CCN(CC(=O)Nc3ccccc3Cl)CC2)cc1`, the AC50 was 1.41 µM (active).

`CCC(=O)n1nc(-c2ccc(OC)cc2)nc1N`: the AC50 was 10 µM (active).

`CCOc1cc(/C=N/NC(=O)c2cccc([N+](=O)[O-])c2)ccc1OS(=O)(=O)c1ccccc1`: the AC50 is 14.1 µM (active).

In the case of `c1cc(CNCCN2CCNCC2)ccn1`, the activity, negative = inhibition is -34.1% [at 11.4 µM].

For the compound `C=CCn1c(C(C)NC(=O)c2ccccc2)n[nH]c1=S` (stereo not drawn), the AC50 was 5.01 µM (active).

As to `O=C(Nc1cccc(C(F)(F)F)c1)C1CCCN1S(=O)(=O)c1cccc2cccnc12` (stereo not drawn), the AC50 was 11.2 µM (active).

For the compound `CCOC(=O)N1CCN(S(=O)(=O)c2ccc3[nH]cc(C(=O)O)c(=O)c3c2)CC1`, the “activity, negative = inhibition” value is -23.3%.

Take `O=C(O)c1cc(N=Nc2ccc([N+](=O)[O-])cc2)ccc1O`: the “activity, negative = inhibition” value is -3.05% [at 11.4 µM].

With `O=c1c(-c2ccccc2)nc2cnc(N3CCOCC3)nc2n1-c1ccccc1`, the “activity, negative = inhibition” value was -17.9%.
